Experimental data: PubChem BioAssay
Activity calls are given as the source filed them. Unless noted, how the calls were made is not given here.

Experiments:
[1] = HepG2 liver cancer cell viability effects, profiling panel, resazurin fluorescence, 24 h, PK04 Diversity Set (AID 1172); conditions: higher = more signal
[2] = basal S. cerevisiae growth modulation, no modifier, primary screen, OD600, strain BY4716, 24 h, basal condition (AID 1173); conditions: OD600, 24 h, higher = more signal, called active from +8 up or from −8 down
[3] = MM1S myeloma cell viability, profiling panel, resazurin fluorescence, basal, 24 h, PK04 Diversity Set (AID 1174); conditions: higher = more signal, called active from +8 up or from −8 down;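 further: MM1S multiple myeloma cell line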
[4] = target: Dihydroorotate dehydrogenase (quinone), mitochondrial (Plasmodium falciparum (isolate 3D7)) (UniProt Q08210); test: PfDHODH enzyme inhibitors, primary screen, biochemical, C-terminal His tag, absorbance 600 nm (AID 1175); conditions: DCIP absorbance 600 nm, higher = more signal, called active from +8 up or from −8 down;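 further: recombinant parasite enzyme with a five histidine tag at its C terminus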
Dihydroorotate dehydrogenase (quinone), mitochondrial (Plasmodium falciparum (isolate 3D7)), sequence (Q08210 whole entry, looked up): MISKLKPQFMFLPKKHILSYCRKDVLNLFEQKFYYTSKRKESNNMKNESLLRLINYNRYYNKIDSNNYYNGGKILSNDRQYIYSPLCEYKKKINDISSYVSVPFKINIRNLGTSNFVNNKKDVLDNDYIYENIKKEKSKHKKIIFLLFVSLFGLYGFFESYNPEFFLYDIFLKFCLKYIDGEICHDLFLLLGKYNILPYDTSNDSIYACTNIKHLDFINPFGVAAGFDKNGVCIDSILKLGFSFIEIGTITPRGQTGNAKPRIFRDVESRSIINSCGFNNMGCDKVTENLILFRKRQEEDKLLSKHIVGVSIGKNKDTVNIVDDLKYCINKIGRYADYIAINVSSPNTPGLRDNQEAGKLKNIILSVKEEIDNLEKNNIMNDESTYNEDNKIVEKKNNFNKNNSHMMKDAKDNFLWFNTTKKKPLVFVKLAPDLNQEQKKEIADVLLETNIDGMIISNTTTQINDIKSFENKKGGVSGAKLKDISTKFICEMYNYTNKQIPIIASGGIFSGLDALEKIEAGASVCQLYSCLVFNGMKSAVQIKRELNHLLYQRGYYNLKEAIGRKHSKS

[5] = P. aeruginosa biofilm formation inhibitors, primary screen, strain PAO1, LB-PBS medium, absorbance 600 nm (AID 1176); conditions: P. aeruginosa PAO1 growth/biofilm, A600, 12 h; higher = more signal
[6] = S. cerevisiae RM11-1a growth modifiers, primary screen, strain RM11-1a, OD600, basal, 24 h (AID 1177); conditions: OD600, 24 h, higher = more signal, called active from +8 up or from −8 down;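 further: cultures grown under basal conditions with no added stressor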
[7] = E. coli acrAB mutant growth effects, primary screen, E. coli filamentation inducers, strain DRC39, OD650, 24 h (AID 1178); conditions: higher = more signal, called active from +8 up or from −8 down;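 further: growth measured as culture turbidity by optical density at 650 nm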
[8] = E. coli acrAB mutant growth effects, primary screen, E. coli filamentation inducers, strain DRC39, OD650, 48 h (AID 1179);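 further: screen aims at cell division blockers that make cells filament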; conditions: E. coli DRC39 delta-acrAB growth, higher = more signal, called active from +8 up or from −8 down
[9] = RPMI8226 myeloma cell viability, profiling panel, resazurin fluorescence, basal, 24 h, PK04 Diversity Set (AID 1180); conditions: higher = more signal;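 further: RPMI8826 multiple myeloma cell line at 5000 cells per well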
[10] = target: E3 ubiquitin-protein ligase XIAP (Homo sapiens) (UniProt P98170); test: XIAP binders, primary screen, biophysical, small-molecule microarray, fluorescence 635 nm (AID 1181); conditions: small-molecule microarray binding, higher = more signal;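 further: score merges 667 nm emission and signal to noise over triplicate slides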
E3 ubiquitin-protein ligase XIAP (Homo sapiens), sequence (P98170 whole entry, looked up): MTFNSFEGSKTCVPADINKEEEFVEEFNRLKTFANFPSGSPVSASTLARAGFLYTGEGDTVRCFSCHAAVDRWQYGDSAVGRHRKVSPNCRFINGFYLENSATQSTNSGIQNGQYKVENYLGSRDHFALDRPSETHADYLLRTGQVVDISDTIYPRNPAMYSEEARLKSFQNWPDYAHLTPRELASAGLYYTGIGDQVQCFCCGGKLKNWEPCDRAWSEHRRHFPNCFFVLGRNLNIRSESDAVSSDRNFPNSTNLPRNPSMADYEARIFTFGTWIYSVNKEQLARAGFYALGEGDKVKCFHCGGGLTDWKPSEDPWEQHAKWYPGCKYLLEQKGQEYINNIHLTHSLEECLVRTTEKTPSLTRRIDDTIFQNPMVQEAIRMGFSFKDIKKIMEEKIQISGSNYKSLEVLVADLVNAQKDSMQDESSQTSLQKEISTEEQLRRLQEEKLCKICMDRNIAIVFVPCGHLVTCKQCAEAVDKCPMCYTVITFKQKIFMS

[11] = tested on: XIP peptide (Xip251-270) binding; test: small-molecule binders of XIP peptide, primary screen, biochemical, small-molecule microarray, fluorescence 635/667 nm, 0.1 µg/mL protein (AID 1182); conditions: fluorescent protein binding, 635 nm, higher = more signal, called active from +8 up or from −8 down
[12] = tested on: XIP peptide (Xip251-270); test: small-molecule binders of XIP peptide, primary screen, biochemical, small-molecule microarray, fluorescence 635/667 nm, 0.5 µg/mL protein (AID 1183); conditions: small-molecule microarray binding, fluorescence 635 nm; higher = more signal
[13] = Plasmodium falciparum growth inhibition, primary screen, strain 3D7, DAPI fluorescence, 100 nL (AID 1184);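 further: parasites grown inside human red blood cells in medium with human serum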; conditions: P. falciparum 3D7 growth, 3 d, higher = more signal
[14] = target: Homeobox protein Hox-A13 (Mus musculus) (UniProt Q62424); test: inhibitors of HoxA13-DNA binding, primary screen, biochemical, fluorescence polarization, labeled oligonucleotide (AID 1185); conditions: 15 min, higher = more signal, called active from +8 up or from −8 down
Homeobox protein Hox-A13 (Mus musculus), sequence (Q62424 whole entry, looked up): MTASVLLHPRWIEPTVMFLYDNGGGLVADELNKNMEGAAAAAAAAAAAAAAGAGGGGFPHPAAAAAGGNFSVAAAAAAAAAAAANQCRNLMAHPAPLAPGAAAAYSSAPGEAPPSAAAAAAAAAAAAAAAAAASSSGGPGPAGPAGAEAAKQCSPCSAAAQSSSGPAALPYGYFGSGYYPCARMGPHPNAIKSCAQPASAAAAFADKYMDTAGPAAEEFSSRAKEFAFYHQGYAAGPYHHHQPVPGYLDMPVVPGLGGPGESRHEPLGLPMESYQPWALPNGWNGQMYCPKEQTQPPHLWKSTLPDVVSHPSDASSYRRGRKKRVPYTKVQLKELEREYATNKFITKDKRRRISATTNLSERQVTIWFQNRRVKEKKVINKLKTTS

[15] = inhibitors of hydroxyurea-induced Chk1 phosphorylation, primary screen, imaging, HeLa, phospho-Chk1 antibody, percent positive cells (AID 1186); conditions: hydroxyurea-induced phospho-Chk1 immunofluorescence imaging, higher = more signal
[16] = inhibitors of hydroxyurea-induced Chk1 phosphorylation, primary screen, imaging, HeLa, phospho-Chk1 nuclear intensity (AID 1187); conditions: hydroxyurea-induced phospho-Chk1 immunofluorescence imaging, higher = more signal

Row | Structure (SMILES) | z-score [1] | z-score [2] | z-score [3] | composite z-score [4] | z-score [5] | z-score [6] | z-score [7] | z-score [8] | z-score [9] | composite z-score [10] | composite z-score [11] | composite z-score [12] | z-score [13] | z-score [14] | z-score [15] | z-score [16]
1 | CCCC[C@@H](O)C1=C(COc2ccccc2)C[C@H]2C(=O)N(Cc3ccccc3)C(=O)[C@H]2[C@H]1CO | -0.78 | -1.66 (inactive) | -0.857 (inactive) | -4.48 (inactive) | -0.508 (inactive) | 0.743 (inactive) | -0.0552 (inactive) | 0.218 (inactive) | -0.301 | -0.0118 | -0.243 (inactive) | 0.374 | 0.131 | -7.37 (inactive) | -0.782 (inactive) | -0.513 (inactive)
2 | COC(=O)[C@@]1(Cc2ccc(OC)cc2)[C@H]2c3cc(C(=O)N4CCCC4)n(CCO)c3C[C@H]2CN1C(=O)c1ccccc1 | -1.39 | 0.91 (inactive) | -2.2 (inactive) | -0.203 (inactive) | 0.632 (inactive) | 0.941 (inactive) | -0.614 (inactive) | -1.21 (inactive) | -0.861 | 0.311 | 0.675 (inactive) | 0.643 | -1.72 | -5.06 (inactive) | 1.33 (inactive) | 0.404 (inactive)
3 | CCN(CC)c1ccc(N2CC=CC34O[C@@H]5/C=C\CCCOC(=O)C5[C@H]3C(=O)N(C(C)CO)[C@@H]4C2=O)cc1 (stereo not given in full) | 0.242 | -0.566 (inactive) | 0.516 (inactive) | -2.25 (inactive) | -0.14 (inactive) | -0.355 (inactive) | 1.9 (inactive) | 1.92 (inactive) | 0.778 | 0.115 | -0.322 (inactive) | 0.213 | 0.226 | -5.97 (inactive) | 0.296 (inactive) | 0.804 (inactive)
4 | O=C1[C@H]2C=C(I)[C@H](C[C@@H]2OCCOCCO)[C@@]12CO2 | 0.0263 | -0.28 (inactive) | -0.448 (inactive) | 0.0832 (inactive) | 0.224 (inactive) | -0.145 (inactive) | -0.331 (inactive) | -0.175 (inactive) | -0.244 | -0.304 | 0.0014 (inactive) | -0.0714 | 0.79 | 0.122 (inactive) | 0.363 (inactive) | 0.401 (inactive)
5 | C=C[C@H](C)[C@H](OC(=O)Nc1ccc(SC)cc1)c1ccc(OCCO)cc1 | -0.551 | -2.49 (inactive) | -0.547 (inactive) | -0.985 (inactive) | 1.15 (inactive) | 0.116 (inactive) | -0.576 (inactive) | -0.435 (inactive) | -0.274 | 0.133 | 2.81 (inactive) | 0.232 | -0.563 | -5.1 (inactive) | -1.34 (inactive) | -0.511 (inactive)
6 | CCOC(=O)C[C@H]1[C@H](OC(=O)Cc2ccc3c(c2)OCO3)[C@@H](NC(=O)c2ccc3ccccc3n2)c2cc(OCCCO)ccc2N1C(=O)c1ccc2ccccc2n1 | 0.482 | -1.22 (inactive) | -0.145 (inactive) | -0.574 (inactive) | 0.325 (inactive) | -2.19 (inactive) | 2.08 (inactive) | 1.57 (inactive) | -0.172 | -0.0773 | -0.113 (inactive) | 0.66 | -2.58 | -2.98 (inactive) | -0.663 (inactive) | -0.162 (inactive)
7 | C=CCC(OC(C)=O)[C@@H]1[C@@H](N(Cc2ccc(-c3cccc(C(F)(F)F)c3)o2)C(=O)c2ccc(-c3ccccc3)cc2)c2cc(OCCCO)ccc2N1C(=O)Cc1ccc2ccccc2c1 (stereo not given in full) | 0.0839 | 0.915 (inactive) | -0.115 (inactive) | 0.306 (inactive) | 0.338 (inactive) | 0.805 (inactive) | 0.0952 (inactive) | 0.119 (inactive) | 0.322 | -0.17 | -0.186 (inactive) | -0.738 | -0.694 | -1.1 (inactive) | 0.345 (inactive) | 0.291 (inactive)
8 | COCC(=C=CC[C@H](O)c1ccc(CO)o1)CCO | -0.116 | -1.63 (inactive) | -0.0463 (inactive) | -2.35 (inactive) | -0.165 (inactive) | 0.256 (inactive) | -0.401 (inactive) | -0.524 (inactive) | 0.036 | 0.536 | -0.224 (inactive) | 0.297 | 1.08 | -3.75 (inactive) | 0.625 (inactive) | 0.295 (inactive)
9 | CCOC(=O)C[C@H]1[C@H](OC(=O)Cc2ccc3c(c2)OCO3)[C@@H](NC(=O)C2CCCCC2)c2cc(OCCCO)ccc2N1C(=O)c1ccccc1 | -0.215 | 0.149 (inactive) | 0.327 (inactive) | 0.108 (inactive) | 0.407 (inactive) | 0.0834 (inactive) | 1.39 (inactive) | 1.37 (inactive) | 0.3 | -0.173 | -0.137 (inactive) | 0.514 | -0.201 | -3.57 (inactive) | -0.296 (inactive) | -0.176 (inactive)
10 | C=CC[C@H](OC(=O)Nc1ccc(SC)cc1)c1ccc(O)c2ccccc12 | -1.26 | -16.6 (active) | -6.71 (inactive) | -6.87 (inactive) | 1.44 (inactive) | -20.3 (active) | -0.146 (inactive) | -0.772 (inactive) | -5.02 | 0.104 | 1.07 (inactive) | 0.728 | -0.922 | -1.35 (inactive) | -0.0114 (inactive) | 0.142 (inactive)
